# Experimental data taken from PubChem BioAssay (NCATS).
# Results filed as inconclusive are left out. Entries that show only a call come without a potency. Unmarked numbers belong to inactive results. Activity calls are given as the source filed them. Calls follow the shape of the dose curve; as a rule, active = well fitted curve in the direction sought with a large enough effect; inconclusive = small, poorly fitted or top-dose-only effect, or another doubt; inactive = no such curve, though single readings can be large; an effect the other way counts as inactive or inconclusive.
# How the values were obtained:
# [1] = P-glycoprotein substrates identified in KB-3-1 adenocarcinoma cell line, qHTS therapeutic library screen (AID 1346986); also: nearly all actives have a fitted effect of over 60% in size
# Procedure, shortened: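 Counter-screen: cherry-picked hits retested in the KB pair and in HEK-293 pcDNA/MDR-19 cells ± tariquidar. Primary screen used 72 h CellTiter-Glo viability in KB-3-1 and KB-8-5-11.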
# [2] = P-glycoprotein substrates identified in KB-8-5-11 adenocarcinoma cell line, qHTS therapeutic library screen (AID 1346987); also: nearly all actives have a fitted effect of over 65% in size; as to activity change, negative = cytotoxicity: series mostly up to about 44 µM
# Procedure, shortened: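 P-gp-mediated resistance screen: KB-8-5-11 cells treated 72 h with compounds in dose-response. CellTiter-Glo viability.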
smiles,measurement,setting,value
C[C@@H]1O[C@@H](O[C@H]2[C@H](O)[C@@H](C(=O)O)O[C@@H](O[C@H]3CC[C@@]4(C)C(CC[C@]5(C)C4CC=C4C6CC(C)(C)CC[C@]6(C(=O)O)CC[C@]45C)C3(C)C)[C@@H]2O[C@@H]2O[C@H](CO)[C@@H](O)[C@H](O)[C@H]2O)[C@H](O)[C@H](O)[C@H]1O (stereo partly drawn),outcome,[1],inactive [at 9.29 µM]
same,outcome,[2],inactive [at 9.29 µM]
CN1C(=O)c2ccccc2-n2c(nc3ccccc3c2=O)/C1=C/c1ccccc1,Potency,[1],inactive
same,Potency,[2],inactive
CC(C)=CCCC1(C)Oc2cc3c(c4c2C2C(O4)C(C)(O)CCC21)CN(C(CCC(=O)O)C(=O)O)C3=O (stereo not drawn),Potency,[1],inactive
same,Potency,[2],inactive
CC1(CO)CC[C@]2(C(=O)O[C@@H]3O[C@H](CO)[C@@H](O)[C@H](O)[C@H]3O)CC[C@]3(C)C(=CCC4[C@@]5(C)CC[C@H](O[C@@H]6O[C@H](C(=O)O)[C@@H](O)[C@H](O)[C@H]6O)C(C)(C)C5CC[C@]43C)C2C1 (stereo partly drawn),outcome,[1],inactive [at 9.29 µM]
same,"activity change, negative = cytotoxicity",[2],7.12% [at 9.29 µM]
CO[C@@H]1COCC[C@@H]1N[C@@H]1CC[C@@](C(=O)N2CCc3ncc(C(F)(F)F)cc3C2)(C(C)C)C1,Potency,[1],inactive
same,Potency,[2],inactive
CC(C)(O)/C=C1/C(=O)C(C)(C)C(=O)C(C)(C)C1(O)O[C@@H]1O[C@H](COC(=O)c2cc(O)c(O)c(O)c2)[C@@H](O)[C@H](O)[C@H]1O (stereo partly drawn),Potency,[1],inactive
same,Potency,[2],inactive
C=C1CC[C@H]2[C@@H](/C=C(\C)C(=O)[C@@]3(OC(C)=O)C[C@H](C)[C@H](OC(C)=O)[C@@H]3[C@H]1OC(C)=O)C2(C)C,Potency,[1],inactive
same,Potency,[2],inactive
CCC[C@@H]1C[C@@H](C(=O)N[C@@H]([C@H]2O[C@H](SC)[C@H](O)[C@@H](O)[C@@H]2O)[C@@H](C)O)N(C)C1,Potency,[1],inactive
same,Potency,[2],inactive
CC1=C2C=C(CO)C(CO)CCC2(C)CCC1=O (stereo not drawn),Potency,[1],inactive
same,Potency,[2],inactive
CO[C@@]12CC3[C@@H]([C@@H](O)[C@@H](OC(C)=O)C4[C@](C)(COC(C)=O)CCC[C@]34C)[C@@H](C)C1=CC(=O)O2 (stereo partly drawn),Potency,[1],inactive
same,Potency,[2],inactive
OC[C@H]1O[C@@H](Oc2ccc3c(c2)OC[C@H]2c4cc5c(cc4O[C@@H]32)OCO5)[C@H](O)[C@@H](O)[C@@H]1O,Potency,[1],inactive
same,Potency,[2],inactive
CC(/C=C/C1(O)C(C)(C)CC(O)CC1(C)O)OC1OC(CO)C(O)C(O)C1O (stereo not drawn),Potency,[1],inactive
same,Potency,[2],inactive
CC1CCC2C(C(=O)O)=CC3C(O)C(C)(C)CC123 (stereo not drawn),Potency,[1],inactive
same,Potency,[2],inactive
C=C1C(=O)OC2CC(C)=C(C(C)CCCO[C@@H]3O[C@H](CO)[C@@H](O)[C@H](O)[C@H]3O)C(O)C12 (stereo partly drawn),Potency,[1],inactive
same,Potency,[2],inactive
CCCCCCc1cccc(NC(=O)[C@H](N)CCP(=O)(O)O)c1,outcome,[1],inactive [at 9.29 µM]
same,outcome,[2],inactive [at 9.29 µM]
Cc1c(-c2ccnn2C)cc(C(=O)NCc2ccc(S(C)(=O)=O)cn2)c(=O)n1-c1cccc(C(F)(F)F)c1,Potency,[1],inactive
same,Potency,[2],inactive
OC1COC(OCC2OC(OCCc3ccccc3)C(O)C(O)C2O)C(O)C1O (stereo not drawn),Potency,[1],inactive
same,Potency,[2],inactive
COc1cc(-c2cccc(O)c2)cc2c1OCO2,Potency,[1],inactive
same,Potency,[2],inactive
C=C(C(=O)OC)C1CCC2(C)C(O[C@@H]3O[C@H](CO)[C@@H](O)[C@H](O)[C@H]3O)CC(=O)C(C)C2C1O (stereo partly drawn),Potency,[1],inactive
same,Potency,[2],inactive
C[C@H]1C[C@H]2[C@@H]3CCC4=CC(=O)C=C[C@]4(C)[C@@]3(F)[C@@H](O)C[C@]2(C)[C@@]1(O)C(=O)COP(=O)(O)O,Potency,[1],inactive
same,Potency,[2],inactive
CC(=O)OC[C@]1(O)[C@H]2[C@H](OC(=O)CC(C)C)OC=C(CO[C@@H]3O[C@H](CO)[C@@H](O)[C@H](O)[C@H]3O)[C@H]2C[C@@H]1O,Potency,[1],inactive
same,Potency,[2],inactive
COC(=O)[C@H](OC(C)=O)[C@H]1C(C)(C)C(=O)[C@H]2CC3=C4CC(=O)O[C@@H](c5ccoc5)[C@]4(C)CCC3[C@@]1(C)C2=O (stereo partly drawn),Potency,[1],inactive
same,Potency,[2],inactive
CNC(=O)O[C@H]1COc2ccc(N3CCN(C4COC4)CC3)cc2[C@@H]1NC(=O)c1ccc(F)cc1,Potency,[1],inactive
same,Potency,[2],inactive
COC1C2=C(COC2=O)C2(C)CCCC(C)(CO)C2C1OC(=O)c1ccccc1 (stereo not drawn),Potency,[1],inactive
same,Potency,[2],inactive
O=C(/C=C/c1c(C(=O)O)[nH]c2cc(Cl)cc(Cl)c12)Nc1ccccc1,Potency,[1],inactive
same,Potency,[2],inactive
COc1c(C)c2c(c(O)c1C/C=C(\C)CC/C=C(\C)CCC(=O)O)C(=O)OC2,Potency,[1],inactive
same,Potency,[2],inactive
CC1(C)CCCC2(C)C(CO)C3CCC2C31 (stereo not drawn),Potency,[1],inactive
same,Potency,[2],inactive
CC1(C)C(=O)C(C)(C)c2cc(C(=O)Nc3ccc(C(=O)O)cc3)ccc21,Potency,[1],inactive
same,Potency,[2],inactive
CCN[C@@H]1C[C@H](N)[C@@H](O[C@H]2OC(CN)=CC[C@H]2N)[C@H](O)[C@H]1O[C@H]1OC[C@](C)(O)[C@H](NC)[C@H]1O,Potency,[1],inactive
same,Potency,[2],inactive
C/C=C/C1=CC2=C(CO1)C(=O)[C@](C)(O)[C@H](OC(=O)c1c(O)cc(OC)c(O)c1C)C2,Potency,[1],inactive
same,Potency,[2],inactive
CC(/C=C/C1(O)C(C)CC(O)CC1(C)C)OC1OC(CO)C(O)C(O)C1O (stereo not drawn),Potency,[1],inactive
same,Potency,[2],inactive
COc1ccc(C(O[C@@H]2O[C@H](CO)[C@@H](O)[C@H](O)[C@H]2O)C(CO)Oc2ccc(/C=C/CO)cc2OC)cc1O (stereo partly drawn),Potency,[1],inactive
same,Potency,[2],inactive
C=C1CC2[C@]3(C)C(=C(O)C(=O)[C@@]2(C)[C@]2(C(=O)OC)C(=O)C(C)OC(=O)[C@@]12C)C(C)(C)C(=O)CC3O (stereo partly drawn),Potency,[1],inactive
same,Potency,[2],inactive
CC12CCC3c4ccc(O)cc4CCC3C1CCC2OC1OC(C(=O)O)C(O)C(O)C1O (stereo not drawn),Potency,[1],inactive
same,Potency,[2],inactive
NCCCC[C@H](NC(=O)[C@@H]1Cc2ccccc2CN1C(=O)CCC(=O)c1ccccc1)C(=O)NCC(c1ccccc1)c1ccccc1,Potency,[1],inactive
same,Potency,[2],inactive
CC1(C)CC2C(C1)C1(C)CCC13OC3(CO)C2O (stereo not drawn),Potency,[1],inactive
same,Potency,[2],inactive
CC(C)c1nc(N(C)S(C)(=O)=O)nc(-c2ccc(F)cc2)c1/C=C/[C@@H](O)C[C@@H](O)CC(=O)O,Potency,[1],inactive
same,Potency,[2],inactive
CC(C)c1ccc(CC(=O)N2CCC[C@@H](c3cccc(OC(C)(C)C(=O)O)c3)C2)cc1,Potency,[1],inactive
same,Potency,[2],inactive
C[C@@H]1CC[C@]2(C(=O)O)CC[C@]3(C(=O)O)C(=CCC4[C@@]5(C)CC[C@H](O[C@@H]6O[C@@H](C)[C@H](O[C@@H]7O[C@H](CO)[C@@H](O)[C@H](O)[C@H]7O)[C@@H](O)[C@H]6O)C(C)(C)C5CC[C@]43C)C2[C@H]1C (stereo partly drawn),Potency,[1],inactive
same,Potency,[2],inactive
CC1=C2C(=O)O[C@@H](c3ccoc3)[C@]2(C)CCC1,Potency,[1],inactive
same,Potency,[2],inactive
C=Cc1cc(O)cc2nc(-c3ccc(O)c(F)c3)oc12,Potency,[1],inactive
same,Potency,[2],inactive
C/C1=C2N=C(/C=C3N=C(/C(C)=C4\[N-][C@@](C)([C@@H]5N=C1[C@](C)(CCC(=O)NCC(C)OP(=O)(O)O[C@H]1[C@@H](O)[C@@H](n6cnc7cc(C)c(C)cc76)O[C@@H]1CO)[C@H]5CC(N)=O)[C@@](C)(CC(N)=O)[C@@H]4CCC(N)=O)[C@@](C)(CC(N)=O)[C@@H]\3CCC(N)=O)C(C)(C)[C@@H]/2CCC(N)=O.CC(=O)O.[Co] (stereo partly drawn),Potency,[1],inactive
same,Potency,[2],inactive
N[C@H]1C[C@H]1c1ccc(-c2cccc(O)c2)cc1,Potency,[1],inactive
same,Potency,[2],inactive
CC(=O)OCCC(C)CCC1C(C)(O)CCC2C(C)(C)CCCC21C (stereo not drawn),Potency,[1],inactive
same,Potency,[2],inactive
CC1(C)NC2N(C1=O)c1ccccc1C2(O)CC(C(=O)O)n1cnc2ccccc2c1=O (stereo not drawn),Potency,[1],inactive
same,Potency,[2],inactive
O=c1c2ccccc2nc2n1CCC2O (stereo not drawn),Potency,[1],inactive
same,Potency,[2],inactive
CC(=O)O[C@@]1(C)C[C@@H](O)[C@]2(O)C=CO[C@@H](O[C@@H]3O[C@H](CO)[C@@H](O)[C@H](O)[C@H]3O)[C@@H]21,Potency,[1],inactive
same,Potency,[2],inactive
Nc1nonc1C(=Nc1ccc(F)c(Cl)c1)NO,Potency,[1],inactive
same,Potency,[2],inactive
COc1ccc(/C=C/C(=O)O[C@H]2[C@@H]3C=CO[C@@H](O[C@@H]4O[C@H](CO)[C@@H](O)[C@H](O)[C@H]4O)[C@@H]3[C@@]3(CO)O[C@@H]23)cc1O,Potency,[1],inactive
same,Potency,[2],inactive
